# Screening data (PubChem BioAssay)
# TrxR1 inh: inhibitors of rat thioredoxin reductase 1; recombinant rTrxR1, NADPH fluorescence consumption, selenite substrate; Potency, µM (series often up to 114 µM), actives largely listed as inhibitors; actives 1% (n = 390,000); AID 588453; also: nearly all actives have a fitted effect of over 65% in size
#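 Rat TrxR1 (90 nM in the dispensed reagent) was pre-reduced with 400 uM NADPH for 5 min at room temperature, then incubated with compound for 15 min. After 400 uM selenite was added, NADPH fluorescence (Ex 340/Em 450 nm) was followed for 8 min.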
# GLS inhibitor: glutaminase GLS (human) inhibition. O94925. GLS enzymatic activity, qHTS titration. Potency, µM (titrated, usually from 45.5 µM), usual class: inhibitors. actives 0.21% (n = 410,000). AID 624170
#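 hKGA in 45 mM KH2PO4 pH 8.2, 0.02% Tween-20 with pin-transferred compounds; 1 mM L-glutamine (stock) plus glutamate oxidase/HRP/Amplex Red coupling added. Fluorescence read initially and after 30 min at RT.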
# mIDH1 inhibitor: inhibitors of human mutant IDH1 R132H. O75874. IDH1-R132H enzyme, NADPH consumption, diaphorase/resazurin fluorescence. Potency, µM (top dose mostly 76.6 µM), usual class: inhibitors. actives 0.093% (n = 390,000). AID 602179; also: nearly all actives have a fitted effect of over 65% in size
# Target sequence (O75874 whole entry R132H, stated change not applied): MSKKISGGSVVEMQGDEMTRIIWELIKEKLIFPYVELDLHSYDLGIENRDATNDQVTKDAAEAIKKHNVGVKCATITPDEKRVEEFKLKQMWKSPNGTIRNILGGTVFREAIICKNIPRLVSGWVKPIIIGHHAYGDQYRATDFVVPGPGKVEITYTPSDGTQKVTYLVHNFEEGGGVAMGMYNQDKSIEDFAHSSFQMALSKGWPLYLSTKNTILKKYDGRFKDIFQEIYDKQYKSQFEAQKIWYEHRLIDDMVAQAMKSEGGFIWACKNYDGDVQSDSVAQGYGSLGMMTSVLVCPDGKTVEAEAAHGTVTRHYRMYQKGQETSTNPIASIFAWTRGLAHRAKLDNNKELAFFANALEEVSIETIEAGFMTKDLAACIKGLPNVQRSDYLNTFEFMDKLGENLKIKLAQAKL
#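 IDH1-R132H (0.5 ug/mL) preincubated 30 min with compound, then NADPH (0.016 mM) and alpha-KG (2 mM) added; 80 min at RT, pH 7.5. Remaining NADPH coupled via diaphorase/resazurin to fluorescence (540/590 nm); concentration-response curves normalized to no-enzyme control.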
# TrxR1 substrate: rat thioredoxin reductase 1 substrate activity; purified TrxR1 substrate turnover, NADPH consumption readout; Potency, µM (highest dose often 114 µM); actives 0.01% (n = 390,000); AID 588456; also: nearly all actives have a fitted effect of over 50% in size
#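 Rat TrxR1, dispensed at 90 nM, was prereduced with 400 uM NADPH (final) for 5 min at ~22 deg C, then incubated with compound 15 min before 400 uM selenite. A first-read NADPH fluorescence drop versus no-compound background flagged substrates.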
# Numbers stand for hits; 0 = inactive; ? = inconclusive; - = not tested or not shown; ! = a repeat was not active; [ ] = dose if it differs, or a comment. The list is not random: actives were taken first. Their share in the collection is about 1.2%. Calls follow the shape of the dose curve; as a rule, active = well fitted curve in the direction sought with a large enough effect; inconclusive = small, poorly fitted or top-dose-only effect, or another doubt; inactive = no such curve, though single readings can be large; an effect the other way counts as inactive or inconclusive.
SMILES,TrxR1 inh,GLS inhibitor,mIDH1 inhibitor,TrxR1 substrate
Cc1ccc(/C=C/C(=O)OCC(=O)N(CC(C)C)c2c(N)n(Cc3ccccc3)c(=O)[nH]c2=O)o1,0,0,0,0
CCOc1ccccc1NC(=O)CSc1ccc(-c2sc(C)nc2C)nn1,0,0,0,0
Cc1ccc(NC(=O)/C=C/c2ccc(C)o2)c(C)c1,20µM,0,0,0
Cc1ccc(C)c(N2CCN(C(=O)CCS(=O)(=O)c3ccc4c(c3)CC(=O)N4C)CC2)c1,0,0,0,0
CC1=CC(C)(C)N2C(=O)C3(C(C#N)=C(N)OC4=C3C(=O)CCC4)c3c(C)c(C)cc1c32 (stereo not drawn),0,0,0,0
CC(C)C(C(=O)O)N1C(=O)/C(=C/c2cccn2C)SC1=S (stereo not drawn),0,0,0,0
CC(=O)NC(Cc1ccc(O)cc1)C(=O)NCC(N)C(=O)c1ccccc1 (stereo not drawn),0,-,-,0
COC(=O)c1c(-c2cccs2)csc1NC(=O)c1cc(OC)c(OC)c(OC)c1,0,0,0,0
Clc1ccc(C(c2nnnn2C2CCCC2)N2CCN(Cc3ccncc3)CC2)cc1 (stereo not drawn),0,0,0,0
Oc1ccc(NCc2ccccc2OCc2ccccc2Cl)cc1,32µM,?,-,0
COc1ccc(Cl)cc1N(C(=O)c1ccco1)C(C(=O)NC1CCCC1)c1ccco1 (stereo not drawn),0,0,0,0
O=[N+]([O-])c1c(Nc2ccccc2O)cc(Cl)c2nonc12,0.708µM,0,0,0
CO/N=C(/C(=O)N[C@@H]1C(=O)N2C(C(=O)O)=C(C[n+]3ccc(N)n3CCO)CS[C@H]12)c1csc(N)n1,-,0,-,-
CCN(CC)CCNC(=O)C1c2cc(OC)c(OC)cc2C(=O)N2CCc3ccccc3C12 (stereo not drawn),35.5µM,0,0,0
O=C(CCl)Nc1ccc(-c2ccccc2)cc1,11.2µM,0,0,0
Nc1ccc(O)c([N+](=O)[O-])c1,0,39.8µM!,0,0
COc1ccc(OCC(=O)N/N=C\c2ccco2)cc1,0,0,0,0
O=S(=O)(O)c1ccc(O)c2cc(Nc3ccccc3)ccc12,?,2.2µM,0,0
COc1cc2c(NC3CCN(C)CC3)nc(N3CCCN(C)CC3)nc2cc1OCC1CCCCN1 (stereo not drawn),?,-,-,0
Cc1ccc(C)c(-c2[nH]c3c(c2-c2c(-n4cccc4)n(C)c(=O)[nH]c2=O)c(=O)[nH]c(=O)n3C)c1,0,0,0,0
O=C(CSc1ccc(-c2ccco2)nn1)Nc1ccccc1F,20µM,0,0,0
COc1ccc(NC2C=CS(=O)(=O)C2)cc1 (stereo not drawn),15.8µM,0,0,0
CC1=C(c2cccc(Cl)c2)S(=O)(=O)NC1=NCc1ccccc1C,0,0,0,0
CC(C)c1ccc(NCCC(=O)c2cccs2)cc1,2.82µM,0,0,0
CS(=O)(=O)c1ccc(C(=O)Nc2nc(-c3ccco3)c(-c3ccco3)s2)cc1,14.1µM,0,0,0
SMILES,TrxR1 inh,GLS inhibitor,mIDH1 inhibitor,TrxR1 substrate
CC1(C)S[C@H]2C(NC(=O)[C@@H](N)c3ccc(O)cc3)C(=O)N2[C@@H]1C(=O)O (stereo partly drawn),-,14µM,-,-
COc1ccc(-c2onc(C)c2C)cc1S(=O)(=O)NCC1CCN(Cc2cc(C)ccc2C)CC1,0,0,0,0
Cn1nnnc1Sc1ncnc2scc(-c3ccccc3Br)c12,0,0,-,0
CC(=O)N1CCCc2cc(S(=O)(=O)N3CCC(C(=O)NCc4ccccc4Cl)CC3)ccc21,0,0,0,0
O=C(CCl)Nc1cn(-c2ccccc2)nc1-c1ccccc1,12.6µM,0,0,0
O=C(c1ccc([N+](=O)[O-])cc1)N1CCN(C(=O)c2ccco2)CC1,0,0,0,0
O=C(Oc1ccc(=O)n(-c2ccccc2)n1)c1cccc(Cl)c1,3.55µM,0,0,0
COCC1=C(C(=O)OC(C)OC(=O)OC(C)C)N2C(=O)C(NC(=O)/C(=N\OC)c3csc(N)n3)C2SC1 (stereo not drawn),-,0,-,-
O=C(N/N=C/C=C/c1ccco1)/C(=C/c1ccccc1)NC(=O)c1ccccc1,20µM,0,0,0
Brc1cccc[n+]1CCCCCC[n+]1ccccc1Br,?,-,-,0
COc1ccc(S(=O)(=O)N2CCCN(CC(=O)Nc3ccccc3F)CC2)cc1,0,0,0,0
COc1cc2c(cc1OC)C(C(=O)NC1CC1)C1c3ccccc3CCN1C2=O (stereo not drawn),0,0,0,0
Cc1ccccc1-c1nc(CS(=O)(=O)CC(=O)NCCCN2CCCC2=O)c(C)o1,25µM,0,0,0
CCc1nnc(NS(=O)(=O)c2ccc(NC(=S)NC(=O)/C=C/c3ccc(F)cc3)cc2)s1,50.1µM,0,0,0
O=C(CSc1cn(CCNC(=O)c2c(F)cccc2F)c2ccccc12)Nc1ccccc1F,0,0,0,0
O=C(CN1C(=O)CC(c2ccco2)Sc2ccccc21)Nc1ccccc1F (stereo not drawn),25.1µM,0,0,0
O=C(O)c1ccccc1-c1c2cc(Br)c(=O)c(Br)c-2oc2c(Br)c(O)c(Br)cc12,-,0,-,-
Cn1ncc(SCc2ccccc2)c(Cl)c1=O,0,0,0,0
O=C(OCn1ncc(Cl)c(Cl)c1=O)c1ccccc1Cl,8.91µM,0,0,0
CC(=O)N1N=C(c2ccco2)CC1c1cccs1 (stereo not drawn),?,0,0,0
CCOC(=O)CCCCC(=O)c1[nH]c(=O)[nH]c1CSc1nc2ccccc2[nH]1,3.16µM,0,0,0
CN1CCc2nc(SCC(=O)Nc3cccc(F)c3)c(C#N)c(-c3cccs3)c2C1,5.01µM,0,0,0
CC(=O)c1ccc(NC(=O)/C=C/c2ccc(C)o2)cc1,22µM,0,0,0
Cc1ccc(O)c(Nc2c3ccccc3nc3ccccc23)c1,0,8.9µM,0,0
COc1cc(C(C[N+](=O)[O-])c2c(-c3ccccc3)cc3ccccn23)cc(OC)c1OC (stereo not drawn),1.78µM,0,0,0
SMILES,TrxR1 inh,GLS inhibitor,mIDH1 inhibitor,TrxR1 substrate
COc1ccccc1Oc1coc2cc(OC(=O)N3CCOCC3)ccc2c1=O,0,0,0,0
O=S(=O)(O)c1cc(O)c2ccc(Nc3ccccc3)cc2c1,0[2.29 µM],5µM,0,0[2.29 µM]
CC1(C)CC(=O)C(C(C2=C(O)CC(C)(C)CC2=O)c2cccc(O)c2)C(=O)C1 (stereo not drawn),0,0,0,0
CC1(C)S[C@@H]2[C@H](NC(=O)C(C(=O)O)c3ccccc3)C(=O)N2[C@H]1C(=O)O (stereo partly drawn),0,0,0,0
O=C(N/N=C/C=C\c1ccco1)c1cccs1,?,0,0,0
O=C(C[N+]1(CCO)CCOCC1)c1cccc2ccccc12,0,-,-,0[0.0914 µM]
O=C(N/N=C\c1ccc([N+](=O)[O-])o1)c1cncc(Br)c1,22.4µM,0,0,0
